Screening data deposited in PubChem BioAssay by National Center for Advancing Translational Sciences (NCATS).
HCMV antiviral: blocks human cytomegalovirus replication; HFF cells, HCMV-luciferase reporter, 72 h; hits give low values; actives 4.5% (n = 410,000); activity change, negative = inhibition, % at 57.5 µM; in the data active = activity change below about -60%; inconclusive = no clear call, values can overlap the other calls; inactive = above about -39%; also: % is scaled to controls: 0 for no effect and ±100 for the full control effect
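Human foreskin fibroblasts infected with luciferase-reporter HCMV at MOI 1 PFU/cell, compounds at two doses. Luciferase measured 72 h post infection; normalized to buffer-only basal and Salinomycin (10uM) controls.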
HCV inhibitor: blocks hepatitis C virus; Huh7.5.1 HCVcc-Cre infection, luciferase reporter, 44 h; Potency, µM (titrated, usually from 41.8 µM), inactives show at the highest dose activity change, negative = inhibition, most hits filed as inhibitors; actives 3.4% (n = 340,000); AID 651820; also: potency is read from the fitted curve at half-maximal effect; % is scaled to controls: 0 for no effect and ±100 for the full control effect
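After 44 h co-culture of compound, cells and HCVcc-Cre (~0.5 moi), substrate is added for 15 min at room temperature and luciferase measured over 15 sec. Cells were seeded at 1,000/well and pre-cultured 4 h.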
Sm TGR block: S. mansoni TGR enzyme inhibition; Q962Y6; actives 3% (n = 360,000); AID 485364; purified TGR, DTNB reduction, TNB absorbance 405 nm; Potency, µM (doses to about 114 µM), for the others: top-dose activity change, negative = inhibition, hits mostly inhibitors; also: potency is read from the fitted curve at half-maximal effect; % is scaled to controls: 0 for no effect and ±100 for the full control effect; nearly all actives have a fitted effect of over 60% in size
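TGR 20 nM + NADPH 100 uM (dispensed conc.), cpd preinc 15 min RT; start with NADPH (500 uM addition) then DTNB (15 mM addition). Kinetic TNB absorbance, 405 nm filter. Four-parameter Hill fit across titration.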
SARS PLpro yeast: blocks SARS-CoV papain-like protease in a yeast assay. S. cerevisiae expressing SARS-CoV PLpro, growth rescue. Potency, µM (highest dose often 32.9 µM), for the others: at the highest dose activity, positive = growth rescue, hits mostly activators. actives 0.19% (n = 330,000). AID 485353; calls by dose curve; also: potency is read from the fitted curve at half-maximal effect; 0% is about no effect; nearly all actives have a fitted effect of over 55% in size
Pf growth 48h: P. falciparum growth inhibition at 48 hours (one generation); AID 504832; Potency, µM (series often up to 28.7 µM), without a hit: top-dose activity change, negative = inhibition, most hits filed as inhibitors; P. falciparum luciferase growth in erythrocytes, 48 h; actives 5.9% (n = 310,000); also: potency is read from the fitted curve at half-maximal effect; % is scaled to controls: 0 for no effect and ±100 for the full control effect
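First compound was added to culture medium, then infected red cells at 0.1% parasitemia and 2% hematocrit (final). After incubation at 37 C under 5% CO2, luciferase detection reagent was dispensed and light output recorded.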
Pf growth 96h: P. falciparum growth inhibition at 96 hour, primary screen for plastid delayed-death inhibitors; P. falciparum luciferase reporter growth, 96 h; Potency, µM (doses to about 28.7 µM), for the others: top-dose activity change, negative = inhibition, actives largely listed as inhibitors; actives 6.9% (n = 320,000); also: potency is read from the fitted curve at half-maximal effect; % is scaled to controls: 0 for no effect and ±100 for the full control effect
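Two parasite generations (96 h, 37 C, 5% CO2) of compound exposure in infected erythrocytes (0.05% parasitemia, 2% hematocrit). Luciferase-reporter P. falciparum; decreased luminescence indicates inhibited growth, aimed at apicoplast-acting delayed death.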
* marks the source's active call; other numbers are inactive results; ? = inconclusive; . = not tested or not shown; [ ] = remark or other dose. An excerpt weighted towards active compounds, which were near 15% of everything screened. Unless noted, calls follow the shape of the dose curve; as a rule, active = well fitted curve in the direction sought with a large enough effect; inconclusive = small, poorly fitted or top-dose-only effect, or another doubt; inactive = no such curve, though single readings can be large; an effect the other way counts as inactive or inconclusive.

SMILES | HCMV antiviral | HCV inhibitor | Sm TGR block | SARS PLpro yeast | Pf growth 48h | Pf growth 96h
CC1CCCC(NC(=O)CSc2ncnc3ccccc23)C1C (stereo unspecified) | -26 | -2% | . | -6% | . | .
Cc1cccc(C(=O)OCC(=O)c2c(N)n(CC(C)C)c(=O)n(C)c2=O)c1O | -17 | ? | -1% | -8% | ? | ?
COc1cc(OC)cc(C(=O)N[C@H](C(=O)NC2CCCc3ccccc32)C(C)C)c1 (stereo partly specified) | 1 | -4% | . | 2% | . | .
C=C1C(=O)[C@]23C[C@H]1CC[C@H]2[C@]1(C)[C@@H](O)CC[C@@](C)(C(=O)O)[C@H]1C[C@@H]3O | -6 | . | . | . | . | .
O=C(Nc1ccc2nc(SCC(=O)N3CCOCC3)sc2c1)c1ccc(Cl)cc1 | -74* | . | -1% | . | . | .
O=C(Cn1cc([N+](=O)[O-])nc1[N+](=O)[O-])N1CCN(c2ccccc2)CC1 | 2 | -20% | ? | -1% | 0.74µM* | 20%
O=C(C[n+]1cccc2ccccc21)c1ccc(Br)cc1 | 102 | ? | 17% | -3% | ? | ?
CCOc1ccc(NC(=O)Cn2c(=O)c(CNc3ccc(OC)cc3)cc3ccc(OC)cc32)cc1 | -27 | . | -5% | . | . | .
COC(=O)C/C=C/[C@@H](C)[C@@H](/C=N/OC[C@H]1O[C@H](c2ccccc2)C=C[C@@H]1Oc1ccc(OC)cc1)NS(=O)(=O)c1ccc(C)cc1 | . | 1%[8.37 µM] | -17% | -6% | 12µM* | 7.4µM*
CC(C)Oc1ccc(CNC(=O)CCCn2c(=O)c3cccn3c3cccnc32)cc1 | -68* | . | 8% | . | . | .
COc1ccccc1NC(=O)N1CCCC1C(=O)NCc1ccccc1Cl (stereo unspecified) | -23 | -3% | 8% | -2% | 14% | -17%
Cc1sc2ncnc(NCC3CCCO3)c2c1C (stereo unspecified) | -29 | 13µM* | 8% | 0% | 5% | 128%
CCCC(C)NC(=O)COc1ccc(Sc2ccc(OCC(=O)NC(C)CCC)cc2)cc1 (stereo unspecified) | -72* | ? | 2% | 17% | 7.4µM* | ?
CCOc1ccc(/C=C/c2nc(C#N)c(NCc3ccccc3)o2)cc1 | -93* | . | -7% | . | . | .
c1csc(CNc2ccc3c(c2)OCCO3)c1 | -86* | ? | 31% | -12% | 222% | 125%
O=C(CC1OC(=O)c2ccccc21)Nc1cc(Cl)ccc1N1CCCC1 (stereo unspecified) | -12 | ? | -11% | -1% | ? | -9%
Cc1ccc(CN2C(=O)CC(Nc3ccc(N4CCOCC4)cc3)C2=O)cc1 (stereo unspecified) | 3 | 14% | 40µM* | -8% | -1% | 56%
CCCOc1ccc(NC(=O)c2cc3cc(C)ccc3[nH]2)cc1 | 44 | -9% | 5% | -5% | -10% | 12µM*
CC(=O)Nc1ccc(/C(C)=N/Nc2nc(N3CCOCC3)nc(N3CCOCC3)n2)cc1 | -22 | -31% | 4% | 1% | 1% | 9%
CC1=NN(C(=O)c2ccccc2F)C(O)(c2ccc(Cl)cc2)C1 (stereo unspecified) | 4 | -5% | 4% | -11% | 0% | 13µM*
CS(=O)(=O)N1N=C(c2ccco2)CC1c1ccc(Br)cc1 (stereo unspecified) | 32 | 15% | ? | 24% | 12% | 41%
Cc1ccc(NC(=O)Cc2ccc(Cl)c(Cl)c2)cc1S(=O)(=O)N(C)C | -61* | ? | -7% | -2% | 5% | -77%
O=C(OC[C@@H]1O[C@@](O)(COC(=O)c2cccnc2)[C@H](OC(=O)c2cccnc2)[C@H]1OC(=O)c1cccnc1)c1cccnc1 | . | . | . | . | -20% | ?
Cn1c2c(c(=O)n(C)c1=O)C(c1ccccc1C(F)(F)F)CC(=O)N2 (stereo unspecified) | -26 | . | ? | . | . | .
COc1ccccc1C(=O)O/N=C(\N)c1ccccc1Cl | 16 | -14% | -9% | -30% | 192% | 5%
SMILES | HCMV antiviral | HCV inhibitor | Sm TGR block | SARS PLpro yeast | Pf growth 48h | Pf growth 96h
CSC1=NC(C)(C)C=C(/C=C/c2ccc(Cl)cc2)N1 | -74* | 8.9µM* | 5µM* | -1% | -24% | ?
O=C(NCCN1CCN(c2ccc([N+](=O)[O-])cc2)CC1)NCc1ccccc1 | -94* | -14% | ? | 2% | 7% | 26%
COc1ccc(NC(=O)c2cccc(S(=O)(=O)N(C)c3ccccc3)c2)cn1 | -75* | ? | -3% | 7% | -7% | 0%
O=C(NCc1ccccc1)C1Cc2c(-c3ccc4c(c3)OCO4)ccnc2O1 (stereo unspecified) | -67* | . | . | . | . | .
CCN1CCN(Cc2cc(Br)ccc2O)CC1 | -13 | 35µM* | -9% | 9% | 13µM* | .
O=C(OCC(=O)N1CCN(c2ccccc2)CC1)c1ncc(Cl)c(Cl)c1Cl | -14 | 8% | -1% | . | -11% | 29%
Cc1cc(C)c(-c2n[nH]c3c2C(c2ccccc2F)N(Cc2ccco2)C3=O)c(O)c1 (stereo unspecified) | -73* | . | -3% | . | . | .
COc1cccc(C2c3[nH]c4ccccc4c3C[C@H]3C(=O)N(C4CCN(Cc5ccccc5)CC4)CC(=O)N23)c1 (stereo partly specified) | -5 | ? | 0% | 1% | 4.7µM* | 3.7µM*
COc1ccc(N2CCN(C(=O)Cn3cnc4sc(C)c(S(=O)(=O)N5CCCCC5)c4c3=O)CC2)cc1 | -13 | . | 4% | . | . | .
COc1cc(CN2CCN(C(=O)c3ccc(-c4ccccc4)cc3)CC2)cc(OC)c1OC | 72 | ? | 1% | 0% | 14% | -4%
C[C@H]1[C@@H](NS(=O)(=O)c2ccccc2)CC[C@@]23CCCN2C(=O)CCC[C@@H]13 | -16 | . | . | . | . | .
COC(=O)c1cc(CN2CCN(c3ccccc3)CC2)ccc1O | 4 | 2% | -7% | -2% | 15% | ?
CCN(CC)C(=O)c1cc([N+](=O)[O-])cc2c1-c1ccc([N+](=O)[O-])cc1C2=C(C#N)C#N | 28 | -16% | 4µM* | 0% | 15µM* | ?
CCC(CC)C(=O)Nc1ccccc1C(=O)OCc1cc(=O)n2nc(C3CCCCC3)sc2n1 | 0 | . | -5% | . | . | .
CC(NC(=O)CCCn1c(=O)c2cccn2c2cccnc21)c1ccccc1 (stereo unspecified) | -65* | . | 5% | . | . | .
